Assay results taken from PubChem BioAssay AID485270 (The Scripps Research Institute Molecular Screening Center, 2010).
In all, about 330,000 compounds went through this assay and about 5,800 (1.8%) were called active. The sample holds actives, similar compounds and a random draw of the others, so the mix is not that of the screen. Cut-off read from the data, not from the text of the source: active = inhibition mostly above about 38% (no sharp cut-off); inactive = mostly below about 40%.

Molecular target: Orexin/Hypocretin receptor type 1 (Homo sapiens) (UniProt O43613)
Assay: blocks the human orexin 1 receptor (AID 485270);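 note: 0% = agonist challenge alone and 100% = reference antagonist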
Conditions: OX1R-expressing cells, FRET antagonist read-out; at 6.6 µM; stronger effect = higher value

Sequence of Orexin/Hypocretin receptor type 1 (Homo sapiens) (O43613 whole entry, looked up): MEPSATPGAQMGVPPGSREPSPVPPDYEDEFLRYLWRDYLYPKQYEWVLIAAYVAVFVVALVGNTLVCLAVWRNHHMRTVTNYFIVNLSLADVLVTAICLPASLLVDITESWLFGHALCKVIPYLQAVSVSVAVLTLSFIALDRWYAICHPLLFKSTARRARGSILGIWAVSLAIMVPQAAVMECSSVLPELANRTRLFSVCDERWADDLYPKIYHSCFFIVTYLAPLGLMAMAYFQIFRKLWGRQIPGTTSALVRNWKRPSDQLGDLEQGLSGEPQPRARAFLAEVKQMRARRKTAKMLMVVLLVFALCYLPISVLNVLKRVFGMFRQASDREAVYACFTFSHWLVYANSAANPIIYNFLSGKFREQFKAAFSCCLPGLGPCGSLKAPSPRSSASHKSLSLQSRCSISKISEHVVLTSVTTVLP

inhibition, active:
Cc1n[nH]c(=O)c2c(NC(=O)COC(=O)c3ncc(Cl)c(Cl)c3Cl)oc(C)c12 52.6%
O=C(CN1C(=O)/C(=C/c2ccccc2F)Sc2ccccc21)NCc1cccnc1 46.6%
Fc1ccc(-n2c(Cc3ccccc3)nnc2SCc2nc(-c3ccc(Cl)cc3)no2)cc1 35%
NC(=S)N/N=C/c1ccc([N+](=O)[O-])cc1 50.9%
O=C(O)CCC(=O)Nc1nc2ccc([N+](=O)[O-])cc2s1 78.8%
O=C(Nc1ncc([N+](=O)[O-])s1)C1COc2ccccc2O1 (configuration not stated) 57.4%
O=C(Nc1ccc(Br)cn1)c1ccc([N+](=O)[O-])o1 64.5%
N#C/C(=C1\CCCN1)c1nc(-c2ccccc2)cs1 84.1%
O=C(CN1C(=O)c2cccc3cccc(c23)C1=O)N1CCCCC1 79.7%
COc1ccc(CNC(=O)c2cc3c(=O)n4ccccc4nc3n(CC3CCCO3)c2=N)cc1 (configuration not stated) 54.9%

inhibition, inactive:
Cc1ccc(C(=O)NNC(=O)c2ccc3c(c2)OCCO3)cc1 8.1%
CC(C)CC1(C)NC(=O)N(CC(=O)Nc2ccc3c(c2)OCCO3)C1=O (configuration not stated) 5.05%
O=C(CCNC(=O)c1ccccc1)NN=Cc1ccc(Br)o1 13.7%
CN1CCN(c2ccc(S(=O)(=O)Nc3ccccc3)cc2[N+](=O)[O-])CC1 27.9%
CCCCCCSc1ccc([C@@H]2[C@H]3C(=O)N(CC)C(=O)[C@H]3[C@]3(C(=O)OC)CCCCN23)cc1 3.69%
COc1ccc(CCNC(=O)NS(=O)(=O)c2ccc(C)cc2)cc1OC -2.44%
CC[C@]1(C(=O)OC)[C@H]2C(=O)N(Cc3ccccc3)C(=O)[C@H]2[C@H]2CN=C(SCc3ccc(Cl)cc3)N21 4.24%
COc1ccc(Br)cc1CN(C)CC(=O)Nc1cc([N+](=O)[O-])ccc1OC 12.8%
COc1ccc(NS(=O)(=O)c2cccc3nsnc23)cc1Cl 12.4%
Cc1noc(C)c1NC(=O)Nc1ccc2c(c1)C(=O)N([C@H](C)CO)C[C@H](C)[C@@H](CN(C)S(=O)(=O)c1cn(C)cn1)O2 0.36%
CCCCOC(=O)CCCc1ccc([N+](=O)[O-])cc1[N+](=O)[O-] 18.3%
COc1cc(/C=C/C(=O)OCC(=O)c2ccccc2)cc(OC)c1OC 7.01%
CC1CCN(S(=O)(=O)c2ccc(NC(=O)C3CC(=O)N(c4ccccc4)C3)cc2)CC1 (configuration not stated) 25.5%
C[C@@H]1CN([C@@H](C)CO)C(=O)c2cc(NC(=O)C3CC3)ccc2O[C@H]1CN(C)C 1.14%
Cc1c(Cl)cnc(NC(=O)COC(=O)C2CCCC2)c1Cl 2.82%
C[C@H]1CN([C@@H](C)CO)C(=O)Cc2cc(NC(=O)Cc3ccccc3)ccc2O[C@H]1CN(C)S(=O)(=O)c1cccs1 8.68%
CSc1ncccc1C(=O)Nc1cccc(S(=O)(=O)N2CCOCC2)c1 9.4%
CNc1ccc([N+](=O)[O-])cc1C(=O)O 17.5%
COc1cccc(NC(=O)CSc2nnc(C3CCCCC3)n2N)c1 6.23%
C[C@H](CO)N1C[C@H](C)[C@@H](CN(C)C(=O)Nc2ccc3c(c2)OCO3)Oc2c(cccc2N(C)C)C1=O -4.67%
O=C(O)C(NS(=O)(=O)c1cccc2nsnc12)c1ccccc1 (configuration not stated) 40.5%
CCCCNC(=O)C(C)N(CCN(C)C)C(=O)CCCN1C(=O)NC(c2ccc(Cl)cc2)C(C(=O)OCc2ccccc2)=C1C (configuration not stated) 13.9%
CC(C)NC(=O)Nc1cccc2c1O[C@@H](CN(C)S(=O)(=O)c1ccc(F)cc1)[C@@H](C)CN([C@H](C)CO)C2=O 3.93%
COc1ccc2[nH]c(=O)c(CN(CC3CCCO3)C(=O)Nc3ccccc3)cc2c1 (configuration not stated) 5.34%
CCCCNC(=O)CN1C(=O)NC(Cc2ccccc2)(Cc2ccccc2)C1=O 28.3%
Cn1nccc1C(=O)NC1CCCc2c1cnn2-c1ccccc1F (configuration not stated) 26.4%
Cc1ccc(S(=O)(=O)N2CCN(CC(=O)N/N=C/c3cc([N+](=O)[O-])ccc3Cl)CC2)cc1 19.3%
COc1cccc(CNS(=O)(=O)c2ccc3c(c2)CC(C)N3C(C)=O)c1 (configuration not stated) 19.3%
O=C(CC1SCCNC1=O)Nc1ccc(Cl)c(Cl)c1 (configuration not stated) 10.1%
COc1ccccc1N(CCOc1ccccc1)S(=O)(=O)c1ccccc1 26.3%
Cc1ccccc1NC(=O)Cn1c(=O)n(CC2CCCO2)c(=O)c2ccccc21 (configuration not stated) 15.6%
CC(NC(=O)c1ccccc1F)c1cccc2ccccc12 (configuration not stated) 29.1%
C/C(N)=C(/C#N)C(=O)COC(=O)c1cc(-c2cccc(Br)c2)nc2ccccc12 44.3%
O=C(Nc1cc(S(=O)(=O)Nc2ccc(Cl)cc2)ccc1O)c1ccc(F)cc1F 8.71%
COc1cccc(CC(=O)OCC(=O)NCc2ccc3c(c2)OCO3)c1 4.94%
CC(C)CC1NC(=O)c2cc(Cl)ccc2-n2c1nc1ccccc1c2=O (configuration not stated) 4.11%
Cc1ccccc1SCC(=O)OCC(=O)N1CC(=O)Nc2ccccc21 0.4%
